Our source for the z-score and composite z-score values is PubChem BioAssay.

Assay [1] can be described thus: compound effects on lung adenocarcinoma cell viability – A549, calcein-AM fluorescence, 48 h, basal, profiling panel (AID 1162). Also: test concentration not given here. The conditions noted are these: higher = more signal.
Assay [2] is described as follows: compound effects on differentiated 3T3-L1 adipocyte viability – cell-based, 3T3-L1 adipocytes, calcein-AM fluorescence, 48 h, basal, profiling panel (AID 1163). Also: test concentration not given here. The conditions noted are these: 3T3-L1 adipocytes viability, higher = more signal.
A short description of assay [3]: compound effects on hepatocellular carcinoma cell viability – HepG2, calcein-AM fluorescence, 48 h, basal, profiling panel (AID 1164). Also: test concentration not given here. The conditions noted are these: higher = more signal.
Assay [4] is described as follows: compound effects on multiple myeloma cell viability – MM1S, calcein-AM fluorescence, 48 h, basal, profiling panel (AID 1165). Also: test concentration not given here. As to conditions: higher = more signal.
Assay [5] in a line: calcein-AM signal in unstimulated myeloma cells – cell-based, calcein-AM fluorescence, 48 h, PK04 Diversity Set, profiling panel (AID 1166).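 Also: cells grown under basal conditions without added stimulus; test concentration not given here.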 The conditions noted are these: RPMI8226 myeloma viability, higher = more signal.
A short description of assay [6]: JC-1 mitochondrial signal, unstimulated HepG2 cells – cell-based, JC-1 fluorescence, 24 h, 100 nL compound, profiling panel (AID 1167). Also: test concentration not given here. The conditions noted are these: HepG2 mitochondrial potential, higher = more signal.
Assay [7] can be described thus: JC-1 mitochondrial signal, unstimulated adipocytes – cell-based, JC-1 fluorescence, 3T3-L1 adipocytes, 24 h, 100 nL compound, profiling panel (AID 1168). Also: test concentration not given here. As to conditions: JC-1 mitochondrial fluorescence, higher = more signal, called active from +8 up or from −8 down.
Assay [8] in a line: JC-1 mitochondrial signal, unstimulated myeloma cells – cell-based, JC-1 fluorescence, RPMI8226, 24 h, 100 nL compound, profiling panel (AID 1169). Also: test concentration not given here. As to conditions: JC-1 mitochondrial potential fluorescence, higher = more signal.
Assay [9] can be described thus: JC-1 mitochondrial signal, unstimulated MM1S myeloma – cell-based, JC-1 fluorescence, 24 h, 100 nL compound, profiling panel (AID 1170). Also: test concentration not given here. The conditions noted are these: MM1S mitochondrial potential, higher = more signal.
A short description of assay [10]: resazurin metabolic signal in A549 cells – cell-based, resazurin fluorescence, 24 h, PK04 Diversity Set, profiling panel (AID 1171). Also: test concentration not given here. As to conditions: A549 viability, higher = more signal, called active from +8 up or from −8 down.
The nature of assay [11]: resazurin metabolic signal in HepG2 cells – cell-based, resazurin fluorescence, 24 h, PK04 Diversity Set, profiling panel (AID 1172). Also: test concentration not given here. The conditions noted are these: HepG2 viability, higher = more signal.
Assay [12] in a line: budding yeast growth changes without added modifier – OD600, strain BY4716, 24 h, basal condition, primary screen (AID 1173). The conditions noted are these: S. cerevisiae BY4716 growth, OD600, 24 h; higher = more signal, called active from +8 up or from −8 down.
Assay [13] in a line: viability profiling in MM1S myeloma cells – cell-based, resazurin fluorescence, basal, 24 h, PK04 Diversity Set, profiling panel (AID 1174). Also: test concentration not given here. The conditions noted are these: higher = more signal, called active from +8 up or from −8 down.
The target in assay [14] is Dihydroorotate dehydrogenase (quinone), mitochondrial (Plasmodium falciparum (isolate 3D7)) (UniProt Q08210). Description: inhibition of P. falciparum DHODH – biochemical, C-terminal His tag, absorbance 600 nm, primary screen (AID 1175).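 Also: recombinant parasite enzyme with a five histidine tag at its C terminus; test concentration not given here.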 As to conditions: PfDHODH enzyme, DCIP absorbance 600 nm; higher = more signal, called active from +8 up or from −8 down.
Sequence of Dihydroorotate dehydrogenase (quinone), mitochondrial (Plasmodium falciparum (isolate 3D7)) (Q08210 whole entry, looked up): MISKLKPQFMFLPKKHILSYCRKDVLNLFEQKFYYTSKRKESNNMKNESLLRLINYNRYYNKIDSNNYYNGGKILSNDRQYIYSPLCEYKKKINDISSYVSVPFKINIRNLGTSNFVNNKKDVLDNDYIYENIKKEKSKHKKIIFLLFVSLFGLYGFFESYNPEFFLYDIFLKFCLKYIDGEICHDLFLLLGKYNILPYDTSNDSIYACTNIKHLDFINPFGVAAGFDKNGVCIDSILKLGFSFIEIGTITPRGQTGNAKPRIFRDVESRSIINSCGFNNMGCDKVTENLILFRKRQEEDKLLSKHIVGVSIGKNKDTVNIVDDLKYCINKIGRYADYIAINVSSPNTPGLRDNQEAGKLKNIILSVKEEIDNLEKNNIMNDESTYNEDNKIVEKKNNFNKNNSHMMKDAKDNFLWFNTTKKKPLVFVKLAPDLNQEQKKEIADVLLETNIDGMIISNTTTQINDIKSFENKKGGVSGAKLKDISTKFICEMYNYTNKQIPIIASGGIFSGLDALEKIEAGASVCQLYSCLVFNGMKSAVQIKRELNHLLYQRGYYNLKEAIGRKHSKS
Assay [15] in a line: inhibition of PAO1 biofilm formation – strain PAO1, LB-PBS medium, absorbance 600 nm, primary screen (AID 1176). Also: test concentration not given here. As to conditions: P. aeruginosa PAO1 growth/biofilm, A600, 12 h; higher = more signal.
Assay [16] can be described thus: growth modulation of vineyard yeast isolate – strain RM11-1a, OD600, basal, 24 h, primary screen (AID 1177).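 Also: cultures grown under basal conditions with no added stressor; test concentration not given here.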 The conditions noted are these: S. cerevisiae RM11-1a growth, OD600, 24 h; higher = more signal, called active from +8 up or from −8 down.
A short description of assay [17]: growth of efflux-deficient E. coli DRC39 – strain DRC39, OD650, 24 h, E. coli filamentation inducers, primary screen (AID 1178).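 Also: growth measured as culture turbidity by optical density at 650 nm; test concentration not given here.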 As to conditions: E. coli DRC39 acrAB, higher = more signal, called active from +8 up or from −8 down.
The nature of assay [18]: growth of efflux-deficient E. coli DRC39 – strain DRC39, OD650, 48 h, E. coli filamentation inducers, primary screen (AID 1179).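 Also: screen aims at cell division blockers that make cells filament.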 As to conditions: E. coli DRC39 delta-acrAB growth, higher = more signal, called active from +8 up or from −8 down.
The nature of assay [19]: viability profiling in RPMI8226 myeloma cells – cell-based, resazurin fluorescence, basal, 24 h, PK04 Diversity Set, profiling panel (AID 1180).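 Also: RPMI8826 multiple myeloma cell line at 5000 cells per well; test concentration not given here.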 The conditions noted are these: higher = more signal.
Assay [20] addresses E3 ubiquitin-protein ligase XIAP (Homo sapiens) (UniProt P98170). Description: small molecules binding XIAP protein – biophysical, small-molecule microarray, fluorescence 635 nm, primary screen (AID 1181).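 Also: score merges 667 nm emission and signal to noise over triplicate slides.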 As to conditions: higher = more signal.

Active and inactive are the calls of the source. Unless noted, no rule for the calls is given here.

Sequence of E3 ubiquitin-protein ligase XIAP (Homo sapiens) (P98170 whole entry, looked up): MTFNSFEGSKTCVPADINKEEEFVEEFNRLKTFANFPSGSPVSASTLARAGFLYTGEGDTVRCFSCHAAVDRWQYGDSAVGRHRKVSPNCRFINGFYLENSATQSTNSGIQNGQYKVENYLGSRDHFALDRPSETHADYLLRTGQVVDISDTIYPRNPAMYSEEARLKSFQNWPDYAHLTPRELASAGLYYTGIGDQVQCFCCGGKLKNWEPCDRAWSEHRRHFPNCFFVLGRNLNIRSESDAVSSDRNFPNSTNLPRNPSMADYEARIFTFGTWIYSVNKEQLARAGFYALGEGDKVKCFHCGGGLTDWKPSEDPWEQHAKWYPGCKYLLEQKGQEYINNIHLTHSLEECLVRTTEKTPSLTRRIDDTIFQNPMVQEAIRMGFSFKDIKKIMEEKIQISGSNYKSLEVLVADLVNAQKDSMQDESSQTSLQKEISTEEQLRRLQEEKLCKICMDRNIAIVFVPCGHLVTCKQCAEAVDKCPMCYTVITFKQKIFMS

On to `CN(C)CCCCNC(=O)[C@H]1C[C@H]2C(=O)N[C@@H](Cc3ccccc3)C(=O)N2[C@H]1c1ccc(O)cc1`, for which the z-score in assay [1] is -0.451; in assay [2], 0.7; in assay [3] it was -0.98; in [4] it was -0.417; in assay [5], 0.287; in assay [6], -0.77. Moreover, the z-score in assay [7] was -0.248 (inactive); in [8] it was -0.136; in assay [9], -0.149; in assay [10] it was -0.1 (inactive); in [11] it was -0.0562; in [12], -0.5 (inactive). Also, the z-score in [13] was -0.0866 (inactive); in assay [15], 2.86 (inactive); in assay [16] it was 0.466 (inactive); in [17], -0.539 (inactive); in assay [18], -0.855 (inactive); in assay [19] it was -0.0845. Further, the figures for the composite z-score in assay [14] and in assay [20] were -16.7 (active) and 0.0256, respectively.
Regarding `COC(=O)c1ccc(C(O)C2C=CC3C(=O)N(C)C(=O)C3N2NC(=O)OC(C)(C)C)o1` (stereo not given), the z-score in assay [1] is 0.441; in assay [2], -0.425; in assay [3] it was 0.0285; in assay [4] it was -0.978; in assay [5], -0.342; in assay [6] it was -1.28. Besides, the z-score is -0.429 (inactive) in assay [7]; -0.535 in [8]; 0.395 in assay [9]; 0.347 (inactive) in assay [10]; -0.784 in assay [11]; 0.483 (inactive) in assay [12]. Further, the z-score in assay [13] is -0.29 (inactive); in assay [15] it was 0.599 (inactive); in assay [16], 0.402 (inactive); in assay [17], -0.685 (inactive); in [18], -0.757 (inactive); in assay [19] it was -0.212. Besides, the composite z-score is -0.0658 (inactive) in assay [14] and 1.42 in assay [20].
For the compound `CCCCCCc1nc(CCCc2cc3c(c(CCCCCC)n2)[Si](C(C)C)(C(C)C)OC3)cc2c1[Si](C(C)C)(C(C)C)OC2`, the z-score is -2.42 in [1]; 1.78 in assay [2]; -1.47 in assay [3]; -3.28 in assay [4]; -4.35 in [5]; 0.535 in assay [6]. For the same compound, the z-score in [7] was 0.705 (inactive); in [8] it was -1.1; in assay [9] it was -0.553; in assay [10], 1.75 (inactive); in assay [11], -0.0097; in [12], -0.528 (inactive). Also, the z-score in assay [13] is 0.129 (inactive); in assay [15], 0.374 (inactive); in [16] it was 0.539 (inactive); in assay [17], -0.214 (inactive); in [18] it was -0.728 (inactive); in assay [19] it was -0.655. Also, the values for the composite z-score in assay [14] and in assay [20] were -2.32 (inactive) and -0.0829, respectively.
As to `O=C/C=C/c1ccc(Cl)cc1`, the z-score is 1.04 in assay [1]; -0.0776 in [2]; 0.265 in assay [3]; -3.17 in assay [4]; 0.45 in [5]; 1.32 in assay [6]. Further, the z-score in assay [7] was -0.34 (inactive); in assay [8], -0.762; in assay [9], -1.25; in assay [10], -0.835 (inactive); in assay [11], -0.831; in assay [12] it was -18 (active). The z-score was -0.832 (inactive) in assay [13]; 0.475 (inactive) in assay [15]; -4.94 (inactive) in assay [16]; 0.3 (inactive) in [17]; 0.782 (inactive) in assay [18]; -0.81 in assay [19]. Also, the composite z-score in assay [14] is -1.96 (inactive); in [20], -0.134.
For the compound `CCCNC(=O)[C@@]1(c2ccc([N+](=O)[O-])cc2)CC(=O)N(CC23CC4CC(CC(C4)C2)C3)[C@@H]1c1ccc(CO)cc1`, the z-score in assay [1] was -1.05; in assay [2], -0.35; in assay [3], -1.67; in [4], -3.54; in [5] it was -3.38; in assay [6] it was -0.99. For the same compound, the z-score in [7] is -0.141 (inactive); in assay [8], -0.769; in assay [9], -1.05; in [10], -2.9 (inactive); in assay [11] it was -1.8; in assay [12], 1.07 (inactive). The z-score is -3.32 (inactive) in assay [13]; 0.416 (inactive) in assay [15]; 1.05 (inactive) in [16]; -0.421 (inactive) in assay [17]; -0.391 (inactive) in [18]; -3.71 in assay [19]. The composite z-score is -0.225 (inactive) in [14] and 0.182 in [20].
`CCOc1cc(C(O)C2C=CC3C(=O)N(c4ccccc4)C(=O)C3N2Nc2ccc([N+](=O)[O-])cc2)ccc1O` (stereo not given): the z-score in [1] is -0.499; in [2], -0.742; in assay [3], -0.527; in assay [4], 0.162; in [5] it was -0.223; in assay [6], -2.36. For the same compound, the z-score in [7] is -2.03 (inactive); in [8], -0.459; in assay [9], -0.908; in assay [10], -0.373 (inactive); in assay [11], -0.506; in [12] it was -0.571 (inactive). The z-score in assay [13] was -0.669 (inactive); in assay [15], 0.878 (inactive); in assay [16] it was -0.864 (inactive); in assay [17], -0.763 (inactive); in assay [18], -0.709 (inactive); in assay [19], -0.901. Moreover, the composite z-score in [14] is 0.377 (inactive); in assay [20] it was -0.127.
In the case of `COc1ccc([Si](C)(C)[C@@H]2[C@@H](CC(=O)N3CCC[C@H]3CO)O[C@]3(C(=O)N(C)c4c(Br)cc(C)cc43)[C@H]2C)cc1`, the z-score in assay [1] was 0.49; in [2] it was 0.406; in assay [3], 1.03; in [4] it was -0.929; in [5] it was -1.04; in assay [6] it was 1.02. The z-score in assay [7] is 0.0349 (inactive); in [8], -0.489; in assay [9], -0.0745; in assay [10], 0.206 (inactive); in assay [11], 0.27; in assay [12] it was -1.62 (inactive). The z-score is 0.62 (inactive) in assay [13]; 0.331 (inactive) in assay [15]; -1 (inactive) in assay [16]; 0.233 (inactive) in [17]; 0.0205 (inactive) in assay [18]; -0.128 in assay [19]. Moreover, the composite z-score in assay [14] was -1.88 (inactive); in assay [20] it was 0.287.
